HCV inhibitor: qHTS Assay for Inhibitors of Hepatitis C Virus (HCV). Huh7.5.1 HCVcc-Cre infection, luciferase reporter, 44 h. Potency, µM (top dose mostly 41.8 µM), for inactives: at the highest dose activity change, negative = inhibition, usual class: inhibitors. 340,000 compounds, 3.4% hits; note: % is set by controls: 0 for no effect and ±100 for the full control effect
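Antiviral activity was scored by luciferase reporter output from cells infected with HCVcc-Cre (~0.5 moi) in presence of compound, 44 h infection period, cells seeded 1,000/well 4 h prior.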
SARS PLP yeast: qHTS of Yeast-based Assay for SARS-CoV PLP | S. cerevisiae expressing SARS-CoV PLpro, growth rescue | Potency, µM (highest dose often 32.9 µM), without a hit: at the highest dose activity, positive = growth rescue, actives largely listed as activators | 330,000 compounds, 0.19% hits | AID 485353, 2010; calls by dose curve; note: 0% is about no effect; nearly all actives have a fitted effect of over 55% in size
AMA1 RON2 block: qHTS for Inhibitors of AMA1-RON; Towards Development of Antimalarial Drug Lead: Primary Screen. AlphaScreen AMA1-biotinylated RON2 peptide binding. 360,000 compounds, 0.2% hits. Potency, µM (highest dose often 58.2 µM), inactives show top-dose activity change, negative = inhibition, usual class: inhibitors. Plasmodium falciparum AMA1 (3D7) - RON2 peptide interaction;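 note: 0% = vehicle wells and -100% = peptide control; nearly all actives have a fitted effect of over 45% in size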
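AMA1 (3D7) with his tag at 25 nM final met compounds first, then biotinylated RON2 peptide at 25 nM; detection used donor plus acceptor beads, 10 µg/mL apiece, read by AlphaScreen after 30 min at room temperature.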
NS1 function inh: qHTS Assay for Inhibitors of Influenza NS1 Protein Function. Potency, µM (highest dose often 46.1 µM), without a hit: top-dose activity, positive = more growth. 270,000 compounds, 0.4% hits. AID 2326, 2010; calls by dose curve; note: actives are rising curves; nearly all actives have a fitted effect of over 50% in size
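Read-out: OD600 growth recovery of NS1-expressing budding yeast. Cells grown overnight at 30C in -URA glucose medium, washed, resuspended and diluted 1:100 in 2% galactose assay medium, pH 6.0. Same strain lacking NS1 served as positive control.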
Pf growth 96h: Primary qHTS for delayed death inhibitors of the malarial parasite plastid, 96 hour incubation; P. falciparum luciferase reporter growth, 96 h; Potency, µM (top dose mostly 28.7 µM), inactives show at the top dose activity change, negative = inhibition, most hits filed as inhibitors; 320,000 compounds, 6.9% hits; note: % is set by controls: 0 for no effect and ±100 for the full control effect
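Luminescence readout: decreased luciferase signal marks inhibited growth of reporter-expressing P. falciparum in infected red cells (2% hematocrit, 0.05% parasitemia final), exposed to compound two generations (96 h, 37 C, 5% CO2).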
Pf growth 48h: Primary qHTS for delayed death inhibitors of the malarial parasite plastid, 48 hour incubation | AID 504832, 2011 | 310,000 compounds, 5.9% hits | P. falciparum luciferase growth in erythrocytes, 48 h | Potency, µM (series often up to 28.7 µM), inactives show at the top dose activity change, negative = inhibition, hits mostly inhibitors; note: % is set by controls: 0 for no effect and ±100 for the full control effect
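Compounds are pin-transferred into medium, infected erythrocytes (2% hematocrit, 0.1% parasitemia final) are added, and plates sit one parasite generation at 37 C in 5% CO2. Detection reagent is then added and luminescence measured.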
* = called active by the depositor; ? = inconclusive; · = not tested or not shown; [ ] = dose if it differs, or a comment. A selection: hits, their analogues and other compounds. The true share with any hit is near 12%. Unless noted, calls come from the whole dose curve; as a rule, active = well fitted curve in the direction sought with a large enough effect; inconclusive = small, poorly fitted or top-dose-only effect, or another doubt; inactive = no such curve, though single readings can be large; an effect the other way counts as inactive or inconclusive. Potency is the fitted concentration of half-maximal effect.

SMILES	HCV inhibitor	SARS PLP yeast	AMA1 RON2 block	NS1 function inh	Pf growth 96h	Pf growth 48h
COc1ccccc1C(=O)COC(=O)c1cc(S(=O)(=O)N2CCCCC2)ccc1N1CCOCC1	-21%	9%	-1%	·	?	9.3µM*
Nc1nc(NCCO)nc(NC2CCCCC2)c1[N+](=O)[O-]	-19%	1%	-7%	-2%	5.2µM*	·
C=CCNC(=O)Cc1ccc(S(=O)(=O)N2CCOCC2)s1	-3%	2%	-6%	·	?	?
COc1ccc(NC(=S)/N=C(\N)Nc2nc(C)c3ccccc3n2)cc1	?	26%	22%	?	2.9µM*	?
COc1ccc(NC(=O)CN2C(=O)NC(C)(C3CC3)C2=O)cc1S(=O)(=O)N1CCCCC1 (configuration not stated)	?	4%	-11%	·	?	?
CC(C)CNC(=O)c1c(N)n(Cc2ccc3c(c2)OCO3)c2nc3ccccc3nc12	15%	-12%	31%	23%	·	6.6µM*
O=C(Nc1ccccc1Br)C1CCCN1S(=O)(=O)c1cccc2nsnc12 (configuration not stated)	-13%	-6%	-8%	3%	?	-2%
C=CCn1c(Cc2ccccc2)n[nH]c1=S	5%	1%	33%	6%	143%	23%
CCN(CC)CC[n+]1ccc2c(C)c3[nH]c4ccccc4c3c(C)c2c1	·	·	·	-10%	·	·
COc1ccccc1C/C(N)=N/OC(=O)c1ccc(C)c([N+](=O)[O-])c1	?	-32%	-12%	-175%	?	?
Clc1ccc(CS[C@@H](Cn2ccnc2)c2ccc(Cl)cc2Cl)cc1	·	·	·	·	2.3µM*	5.1µM*
O=C(CN(c1cccc(C(F)(F)F)c1)S(=O)(=O)c1ccc(Cl)c([N+](=O)[O-])c1)NCc1ccc(F)cc1	?	4%	-4%[11.6 µM]	0%	15µM*	?
CCCOC1OC(=O)c2c1ccc(OC)c2OC (configuration not stated)	29%	-18%	22%	3%	5.2µM*	18%
C[n+]1c2cc(N)ccc2cc2ccc(N)cc21	1.4µM*	·	-6%	·	0.034µM*	0.048µM*
CC(C)(C)S(=O)N1Cc2cc(C(=O)N3CCOCC3)nc(-c3cccc(Br)c3)c2[C@@H]1CCO (some centres not stated)	·	·	-1%	·	·	·
CCC1Nc2ncnc(N3CCOCC3)c2N(Cc2ccc(Cl)cc2)C1=O (configuration not stated)	5%	-3%	-1%	·	·	·
O=C(NCc1nnnn1-c1ccc(F)cc1)c1ccc([N+](=O)[O-])o1	?	-3%	34%	·	-6%	?
CC[n+]1c(SC)ccc2cc(OC)ccc21	4%	2%	-15%	0%	-2%	0.74µM*
O=[N+]([O-])c1cccc(Oc2cnccn2)c1	23%	-2%	67%	-7%	24%	24%
CN(CC(=O)Nc1ccccc1Cl)C(=O)C1CCN(C(=O)c2ccc(F)cc2)CC1	9%	2%	27%	·	?	-23%
COc1ccc(C(=O)N(CC2CCCO2)C(C(=O)NC2CCCC2)c2ccc(Cl)cc2)cc1OC (configuration not stated)	21%	5%	15%	-10%	6.6µM*	12µM*
C=CCN=C1S/C(=C\c2ccc(N(C)C)cc2)C(=O)N1CC=C	?	0%	0%	-2%	-51%	-12%
COc1ccc(S(=O)(=O)N2CCN(CC(=O)Nc3sccc3C(N)=O)CC2)cc1OC	?	-2%	57%	·	?	?
COc1ccccc1Nc1nc(-c2ccccc2O)nc2ccccc12	4µM*	3%	0%	5%	?	?
CC(C)Cc1nnc(NC(=O)CCC(=O)NC2CC2)s1	14%	15%	-2%	8%	61%	18%
SMILES	HCV inhibitor	SARS PLP yeast	AMA1 RON2 block	NS1 function inh	Pf growth 96h	Pf growth 48h
CC[C@@H](C)C(NC(=O)OC(C)(C)C)c1cn([C@@H](Cc2ccc(O)cc2)C(=O)N2CCN(C(=O)OC(C)(C)C)CC2)nn1 (some centres not stated)	13%	0%	-2%	-6%	8.3µM*	11%
O=C(Oc1cc2oc(=O)c3c(c2cc1Cl)CCCC3)c1cccs1	-3%	-34%	-15%	-10%	?	20%
Cc1nc(CN2CCN(Cc3nc(C(c4ccccc4)c4ccccc4)no3)CC2)cs1	-8%	-1%	-10%	2%	?	?
C/C(=N/NC(=O)c1ccc(C(C)(C)C)cc1)c1ccccn1	3.5µM*	·	21%	·	·	·
COc1cccc(N(C(=O)CNC(=O)c2ccco2)C(C(=O)NC2CCCC2)c2cccnc2)c1 (configuration not stated)	15%	1%	-6%	-14%	-2%	3%
CC(=O)OC1CCC2(C)C3CCC4(C)C(OC(C)=O)CCC4C3C(C)C2(O)C1 (configuration not stated)	9%	·	-10%	·	·	·
CC(=O)N1CCN(c2ccc(OC[C@@H]3CO[C@@](Cn4ccnc4)(c4ccc(Cl)cc4Cl)O3)cc2)CC1	·	·	·	·	11µM*	?
CC(=O)c1ccc(NC(=O)Nc2ccc([N+](=O)[O-])cc2)cc1	8%	-5%	2%	-9%	?	-9%
Cc1ccc(OCCCCn2ccnc2)c(Cl)c1	?	-3%	-7%	-8%	10%	?
Cc1ccc(NC(=O)COC(=O)Cn2ccc(=O)[nH]c2=O)cc1C	18%	-2%	13%[11.6 µM]	·	·	·
Cc1cccc(C)c1OCC(=O)Nc1ccc(N2CCOCC2)cc1	-27%	-1%	-7%	-6%	1.5µM*	?
Cc1ccc(NC(=O)C2(c3ccc([N+](=O)[O-])cc3)CCCC2)cc1	?	23%	-13%	6%	-3%	2.6µM*
O=C(C1=C[C@@H](C2CCCCC2)C[C@@H](OCc2ccc(CO)cc2)O1)N1CCN(Cc2ccccc2)CC1	-18%	-4%	?	-36%	4.1µM*	4.1µM*
CC(C)(C)n1nnnc1CN1CCN(C(c2ccccc2)c2ccccc2)CC1	?	9%	?	-30%	-13%	5.2µM*
O=C(CCCc1nc2ccccc2s1)NCc1ccccc1F	0%	2%	-10%	1%	3%	15%
COc1ccc(C(=O)N(CC2CCCO2)C(C(=O)NCCC(C)C)c2ccc(C)cc2)cc1OC (configuration not stated)	1%	9%	5%	-9%	31%	?
CCOC(=O)c1sc(NC(=O)CSc2nnnn2-c2ccc(C)c(C)c2)nc1C	16%	-7%	2%	2%	2.3µM*	24%
O=C(NCC(c1ccco1)N1CCCC1)c1cc(S(=O)(=O)N2CCOCC2)ccc1Cl (configuration not stated)	7%	-2%	0%	·	?	?

Compound activity from PubChem BioAssay.
